The values that follow come from PubChem BioAssay (NCATS).

Records with an inconclusive call do not appear. The source made the active and inactive calls. Calls come from the whole dose curve; as a rule, active = well fitted inhibition curve with a large enough effect; inconclusive = small, poorly fitted or top-dose-only effect, or effect the other way; inactive = flat fitted curve, though single readings scatter.

Sequence of Ubiquitin carboxyl-terminal hydrolase 2 (Homo sapiens) (O75604 whole entry, looked up): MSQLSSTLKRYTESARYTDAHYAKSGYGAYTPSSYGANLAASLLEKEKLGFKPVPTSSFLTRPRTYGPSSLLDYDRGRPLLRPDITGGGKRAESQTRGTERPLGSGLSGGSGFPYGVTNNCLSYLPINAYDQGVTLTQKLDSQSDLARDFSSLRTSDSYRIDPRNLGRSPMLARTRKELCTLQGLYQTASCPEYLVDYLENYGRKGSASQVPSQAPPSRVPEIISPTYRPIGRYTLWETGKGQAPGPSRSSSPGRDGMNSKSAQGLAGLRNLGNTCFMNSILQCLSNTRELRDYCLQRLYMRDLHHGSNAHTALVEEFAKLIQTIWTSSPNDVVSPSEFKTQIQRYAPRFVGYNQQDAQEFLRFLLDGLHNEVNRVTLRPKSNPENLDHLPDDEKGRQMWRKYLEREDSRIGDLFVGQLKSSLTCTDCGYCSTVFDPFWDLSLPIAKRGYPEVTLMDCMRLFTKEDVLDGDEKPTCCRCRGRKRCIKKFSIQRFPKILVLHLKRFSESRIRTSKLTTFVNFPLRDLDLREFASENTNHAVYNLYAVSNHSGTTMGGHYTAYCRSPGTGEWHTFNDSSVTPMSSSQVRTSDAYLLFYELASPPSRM

This test concerns the target Ubiquitin carboxyl-terminal hydrolase 2 (Homo sapiens) (UniProt O75604). Nature of the test: qHTS Validation Assay for Inhibitors of Ubiquitin-specific Protease USP2a Using CHOP2 as the Reporter (AID 463106).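 Note: plate controls were DMSO for no effect and full inhibition by NEM for full effect.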 As to conditions: USP2a cleavage of CHOP2 reporter, enzymatic; series mostly up to 38.3 µM; activity, negative = inhibition: at the top concentration. Summed up: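 Inhibition is expressed relative to NEM as the full-inhibition control, with concentration-response curves classed by fit quality, magnitude and activity. Enzyme (USP2 core, 10nM) meets 25nM Ub-CHOP2 after compound preincubation; readings are taken at 60min.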
On to `Nc1ncnc2c1c(I)cn2[C@@H]1C[C@H](N)[C@@H](O)[C@H]1O`, for which the “activity, negative = inhibition” value is -0.0275% (inactive).

With `CNCC[C@H](Oc1ccc(C(F)(F)F)cc1)c1ccccc1`, the “activity, negative = inhibition” value was -0.18% (inactive).

Consider `CN(C)c1ccc(/C=C2\C(=O)Nc3ccccc32)cc1`, for which the “activity, negative = inhibition” value is -9.21% (inactive).

Consider `Oc1ccccc1O`, for which the “activity, negative = inhibition” value is 0.133% (inactive).

As to `CC[C@@H](C)[C@H]1O[C@]2(CC[C@H]1C)C[C@@H]1C[C@@H](CC=C(C)[C@@H](O[C@H]3C[C@H](OC)[C@@H](O[C@H]4C[C@H](OC)[C@@H](O)[C@H](C)O4)[C@H](C)O3)[C@@H](C)C=CC=C3CO[C@@H]4[C@H](O)C(C)=C[C@@H](C(=O)O1)[C@]34O)O2`, the “activity, negative = inhibition” value is -22.5% (inactive).

For `CC12C(=O)OC(=O)C1(C)C1CCC2O1` (stereo not given), the “activity, negative = inhibition” value is 0.0591% (inactive).

For the compound `Cc1cc2c(cc1Cl)N(C(=O)Nc1ccc(Oc3cccnc3C)nc1)CC2`, the “activity, negative = inhibition” value is -10% (inactive).

As to `O=C(/C=C/c1ccc(O)cc1)c1ccc(O)cc1O`, the “activity, negative = inhibition” value was 3% (inactive).

As to `N#C/C(=C\c1ccc(O)c(O)c1)C(=O)NCCCc1ccccc1`, the “activity, negative = inhibition” value is -1.85% (inactive).

With `O=C(c1ccc(Cl)cc1)N1CCN(c2ccc([N+](=O)[O-])c3ncccc23)CC1`, the “activity, negative = inhibition” value is -2.94% (inactive).

With `C[C@@H](CN1CCC(Cc2ccccc2)CC1)[C@@H](O)c1ccc(O)cc1`, the “activity, negative = inhibition” value is -1.79% (inactive).

With `CC(=O)/C=C1\C(=O)N(C)c2ccccc21`, the “activity, negative = inhibition” value is 0.37% (inactive).

As to `CC(COc1ccc(/C=C/c2ccccc2)cc1)[N+](C)(C)C` (stereo not given), the “activity, negative = inhibition” value is -0.534% (inactive).

Take `COc1cc2nc(N3CCN(C(=O)OCc4ccccc4)C(C(=O)NC(C)(C)C)C3)nc(N)c2cc1OC` (stereo not given): the “activity, negative = inhibition” value is 0.232% (inactive).

For the compound `CCOC(=O)N1CCN(/[N+]([O-])=N/Oc2ccc([N+](=O)[O-])cc2[N+](=O)[O-])CC1`, the “activity, negative = inhibition” value is 3.32% (inactive).
